High-throughput results as filed in PubChem BioAssay.
Sfp PPTase inh: qHTS Assay for Inhibitors of Bacillus subtilis Sfp phosphopantetheinyl transferase (PPTase); Biochemical Sfp PPTase activity, qHTS; Potency, µM, for inactives: largest response in the series, negative = inhibition, usual class: inhibitors; hit rate 3.5% among 310,000;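 further: the enzyme is Sfp with the accession as filed and its product quenches rhodamine fluorescence; 0% = enzyme reaction without inhibitor and -100% = no enzyme wells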
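Step 1, compound plus 15 nM Sfp-PPTase, 15 min, room temperature. Step 2, add rhodamine-CoA (5 uM) and BHQ-2-YbbR (12.5 uM). Step 3, read 525/598 nm fluorescence at 0 and 30 min.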
12-LOX inh: Primary qHTS assay for inhibitors of human arachidonate 12S-lipoxygenase (ALOX12): Round 2 | purified 12hLO, xylenol orange hydroperoxide absorbance | Potency, µM (highest dose often 108 µM), inactives show at the top dose activity change, negative = inhibition, usual class: inhibitors | hit rate 1.1% among 580,000; further: on the % scale 0 is the no-effect control and ±100 the full control effect
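Purified human 12hLO (150 nM final) in 25 mM Hepes, 0.01% Triton X-100, pH 7.0 was preincubated 15 min at room temperature with compound. Then 40 uM arachidonic acid was added, 30 min. Hydroperoxide was read by Fe-XO absorbance ratio 573/405 nm.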
JMJD2A Tudor: qHTS Assay for Inhibitors of JMJD2A-Tudor Domain. hit rate 4.4% among 390,000. AlphaScreen JMJD2A-Tudor / H3K4me3 peptide binding. Potency, µM (series often up to 114 µM), without a hit: at the highest dose activity change, negative = inhibition, most hits filed as inhibitors; further: on the % scale 0 is the no-effect control and ±100 the full control effect; nearly all actives have a fitted effect of over 50% in size
BAZ2B inh: qHTS Assay for Inhibitors of BAZ2B | AID 504333, 2011 | hit rate 4.4% among 360,000 | Potency, µM (series often up to 114 µM), for the others: at the highest dose activity change, negative = inhibition, most hits filed as inhibitors | AlphaScreen BAZ2B-H3K14Ac peptide displacement; further: on the % scale 0 is the no-effect control and ±100 the full control effect; nearly all actives have a fitted effect of over 60% in size
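Multi-concentration screen (max 110 uM) measuring displacement of acetylated histone H3 peptide from BAZ2B by AlphaScreen, using 50 nM protein, 50 nM peptide and 10 ug/mL streptavidin donor plus Ni-chelate acceptor beads.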
G9a inh: qHTS Assay for Inhibitors of Histone Lysine Methyltransferase G9a; Histone-lysine N-methyltransferase EHMT2 (Homo sapiens), Q96KQ7; Potency, µM (top dose mostly 102 µM), inactives show at the highest dose activity, negative = inhibition, usual class: inhibitors; G9a H3K9 monomethylation, AlphaScreen, 2 h; AID 504332, 2011; hit rate 8.8% among 350,000; further: on the % scale 0 is the no-effect control and ±100 the full control effect; nearly all actives have a fitted effect of over 75% in size
Target sequence (Q96KQ7 913-1193 limits assumed): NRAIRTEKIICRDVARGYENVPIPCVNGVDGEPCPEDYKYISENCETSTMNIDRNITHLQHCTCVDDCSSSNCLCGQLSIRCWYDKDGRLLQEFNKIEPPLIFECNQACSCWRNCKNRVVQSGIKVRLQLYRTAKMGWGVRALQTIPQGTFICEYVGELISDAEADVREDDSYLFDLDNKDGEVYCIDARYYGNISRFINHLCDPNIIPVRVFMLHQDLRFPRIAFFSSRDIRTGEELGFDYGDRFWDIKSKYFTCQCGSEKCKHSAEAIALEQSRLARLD
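Signal arises when biotinylated H3K9 peptide, once monomethylated, bridges streptavidin donor and antibody-captured acceptor beads. Enzyme at 20 nM was preincubated 15 min with test compounds; peptide 500 nM and SAM 20 uM then reacted for 2 h.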
HP1b binding inh: HTS for Inhibitors of HP1-beta Chromodomain Interactions with Methylated Histone Tails; hit rate 0.56% among 390,000; Potency, µM (top dose mostly 114 µM), inactives show top-dose activity change, negative = inhibition, actives largely listed as inhibitors; AID 540317, 2011; Chromobox protein homolog 1 (Homo sapiens), P83916; AlphaScreen HP1-beta / biotin-H3K9me3 peptide binding; further: nearly all actives have a fitted effect of over 70% in size
Target sequence (P83916 whole entry, looked up): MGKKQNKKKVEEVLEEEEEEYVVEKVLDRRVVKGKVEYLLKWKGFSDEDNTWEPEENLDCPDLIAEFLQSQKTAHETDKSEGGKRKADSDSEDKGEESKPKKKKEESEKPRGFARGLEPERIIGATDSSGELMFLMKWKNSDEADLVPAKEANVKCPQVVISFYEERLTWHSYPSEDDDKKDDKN
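HP1-beta protein (50 nM final) preincubated 30 min at room temperature with biotinylated H3(1-18)K9me3 peptide (50 nM) in PBS pH 7.4, 0.01% Tween-20, then compound added for 30 min. AlphaScreen streptavidin donor/nickel chelate acceptor beads (10 ug/mL final), 30 min dark, luminescence read.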
An asterisk follows results filed as active; ? = inconclusive; · = no result given; ! = not active in a repeat; [ ] = remark or other dose. Compounds with a hit are over-represented: about 8.7% of the library has one in this group of screens. The call rests on the fitted dose curve; in most records, active means well fitted curve in the direction sought with a large enough effect; inconclusive means small, poorly fitted or top-dose-only effect, or another doubt; inactive means no such curve, though single readings can be large; an effect the other way counts as inactive or inconclusive. Potency means the concentration at half of the fitted maximal effect.

SMILES	Sfp PPTase inh	12-LOX inh	JMJD2A Tudor	BAZ2B inh	G9a inh	HP1b binding inh
N#Cc1ccccc1S(=O)(=O)N1CCN(C(=O)c2cc3c(s2)CCC3)CC1	·	-5%	?	?	35µM*	-17%
CC(=C1SC(=S)NC1=O)c1ccccc1	·	?	-33%	·	·	-12%
CC(C)C(=O)Nc1cccc(N2CCN(CCCN3C(=O)C4CCCCN4C3=O)CC2)c1 (centres undefined)	·	?	79µM*	·	·	18%
O=C(Nc1cccc(C(F)(F)F)c1)c1cccc(NS(=O)(=O)c2ccc(Br)c(C(=O)O)c2)c1	11%	0%	-16%	-13%	?	17%
c1coc(CNc2nc3nonc3nc2NCc2ccco2)c1	22µM*	-18%	-31%[57.1 µM]	-15%	?	-5%
COc1ccc(N(C(=O)c2ccncc2)S(=O)(=O)c2cccc([N+](=O)[O-])c2)cc1	7%	?	?	-36%	79µM*	28%
Cc1ccc(NC(=O)CSc2ncnc3ccccc23)c(C)c1	·	1%	·	·	·	·
COc1cc(CN2CCN(c3cccc(Cl)c3)CC2)cc(OC)c1OC	-28%	?	3.5µM*	50µM*	13µM*	?
Cc1ccc(NC(=O)CN(C)CC(=O)Nc2cccc(F)c2)cc1S(=O)(=O)N1CCCCCC1	-20%	-14%	18µM*	50µM*	5.6µM*	?
CC1CCCCN1Cc1nc2c(c(=O)n(C)c(=O)n2C)n1CC(N)=O (centres undefined)	·	-2%	·	·	·	·
COC(=O)c1ccccc1NC(=O)C1=C(c2ccccc2)S(=O)(=O)CCO1	·	-5%	·	·	·	·
CCOc1ccc2ncc(S(=O)(=O)c3ccccc3)c(N3CCN(c4ccc(OC)cc4)CC3)c2c1	-3%	-14%	?	10µM*	?	?
CC(=O)N(C)c1ccc(N=Nc2ccc3ncccc3c2)cc1	·	-19%	?	·	·	7%[57 µM]
CC(C)[C@@H]1NC(=O)c2cc([N+](=O)[O-])cc(I)c2OCC[C@@H](C(N)=O)NC(=O)[C@H](CCC(=O)O)NC1=O	34%	?	-15%	?	45µM*	29%
O=C(NC[C@H]1OC[C@@H](NC2CCC2)[C@@H]1O)C1CCCC1	·	3%[176 µM]	·	·	·	·
CCN(CC)C(=O)Oc1ccc2c(c1)O/C(=C\c1ccco1)C2=O	?	?	?	40µM*	25µM*	-19%
COc1ccc(C(=O)c2c(N)sc3c2CCN(C(=O)OC(C)(C)C)C3)cc1	79µM*	?	?	?	?	0%
O=C(O)CN1C(=O)S/C(=C/c2cccc(F)c2)C1=O	·	-6%	·	·	·	·
COC(=O)c1ccccc1NC(=O)CC(=O)Nc1ccccc1C(=O)OC	5%	8%	-4%	4%	4%[2.33 µM]	23%
O=c1[nH]c(=O)n(Cc2ccccc2)c2nc(-c3ccc(Oc4ccc(F)cc4)c([N+](=O)[O-])c3)n(CCO)c12	-13%	-12%	?	?	?	-11%
CCOc1cc(/C=C(/C#N)c2ccc(C(F)(F)F)cn2)ccc1O	·	-49%	·	·	·	·
O=C(COC(=O)c1ccco1)Nc1ccccc1[N+](=O)[O-]	20%	2%	-12%	-22%	-4%	28%
CC(C)CCOc1cccc(C2c3c(oc4ccccc4c3=O)C(=O)N2CCCN2CCOCC2)c1 (centres undefined)	·	0%	-25%	·	·	42%
COc1cccc(CN2CCNC(=O)C2CC(=O)N(C)CC2CCOCC2)c1 (centres undefined)	14%	13%	-5%	-20%	-8%	21%
Cc1ccc(C2C=C(c3ccccc3)Nc3nc(NS(C)(=O)=O)nn32)cc1 (centres undefined)	·	?	-5%	0%	20µM*	22%
SMILES	Sfp PPTase inh	12-LOX inh	JMJD2A Tudor	BAZ2B inh	G9a inh	HP1b binding inh
CSc1ccccc1C(=O)Nc1cc(C)ccc1C	13%	-5%	-11%	-2%	40µM*	22%
Cc1ccc2c(c1)c(C)c(C)n2CC(O)Cn1nnc2ccccc21 (centres undefined)	0%	-12%	?	?	?	?
Cc1cccc(NC(=O)c2cc3c(s2)CCC3)c1C	·	29%	·	·	·	·
CC1CCc2c(sc3nn[nH]c(=O)c23)C1 (centres undefined)	?	-22%	-12%	-9%	?	-20%
Cc1cc(=O)c2c(o1)C(=O)c1occc1C2=O	·	?	45µM*	·	·	-23%
COc1ccc(/C=C(/C#N)C(=O)Nc2ccccc2C(=O)O)cc1OC	·	1%	·	·	·	·
N#Cc1c(-c2ccc(F)cc2)cc(-c2ccccc2)nc1SCC(=O)NCC(=O)O	2.2µM*	?	79µM*	50µM*	·	?
OCCNCCCOc1ccc(Cl)cc1Br	13%	-40%	-14%	-1%	-1%[59 µM]	22%
CCN1CCN(c2ccc(S(=O)(=O)N3CCCCC3)cc2NC(=O)Cc2ccccc2)CC1	·	16µM*!	?	-8%	6.3µM*	-8%
c1cncc(-c2cccnc2)c1	-21%	0%	-14%[57.1 µM]	40µM*	·	37%
Cc1ccc(NC(=O)CN2CCN(C(=O)CCc3ncc(-c4ccc(C)c(C)c4)o3)CC2)cc1	·	16%	·	·	·	·
CCOC(=O)N1CCN(S(=O)(=O)c2ccc(C(=O)N(CCCN(C)C)c3nc4ccc(CC)cc4s3)cc2)CC1	-23%	0%	?	-36%	?	8%
[O-]/[N+](=C\c1ccc(F)cc1)c1ccccc1	-18%	?	-1%	3%	7.9µM*	4%
C#CCOCCOCCOCCNc1nc(N2CCN(C(=O)[C@H](CCC(=O)O)n3cc(C(N)Cc4ccc(O)cc4)nn3)CC2)nc(N2CCN(C(=O)[C@H](CCC(=O)O)n3cc(C(N)Cc4ccc(O)cc4)nn3)CC2)n1 (some centres undefined)	-7%	-2%	50µM*	50µM*	?	32%
O=C(O)CCc1ccc(-c2cccs2)n1NC(=O)c1ccc(Cl)cc1	25µM*	?	-29%	-38%	-3%[12.7 µM]	15%
